Consider 49 compounds from PubChem BioAssay AID651658 (Broad Institute, 2012).

Hit rate of the full screen: of about 340,000 compounds, about 5,100 (1.5%) were called active.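 The calls were made as follows: active = mean Tm shift, scaled 0 neutral to 100 positive control, at about 1.3% or above, every replicate too (limit read from the data); inconclusive = no clear call, values can overlap the other calls; inactive = the rest.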 Shown is part of a subset that was picked to be rich in actives.

Fibroblast growth factor 22 (Homo sapiens), sequence (Q9HCT0 whole entry, looked up): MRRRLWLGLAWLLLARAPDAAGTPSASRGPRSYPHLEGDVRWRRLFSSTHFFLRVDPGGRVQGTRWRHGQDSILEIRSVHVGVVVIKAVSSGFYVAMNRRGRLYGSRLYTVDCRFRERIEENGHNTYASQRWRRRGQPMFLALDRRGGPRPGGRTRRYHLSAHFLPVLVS

The experiment addresses Fibroblast growth factor 22 (Homo sapiens) (UniProt Q9HCT0). Description: FGF22 ligand-induced thermal stabilization – biophysical, thermal shift, single point, FGF22 synaptogenesis inhibitor project, primary screen (AID 651658). The settings on record: recombinant FGF22 thermal shift, SYPRO orange fluorescence; at 9.99 µM; hits give high values; percent of sucrose octasulfate shift, DMSO zero.
`CCC(=O)N1C[C@@H](C)[C@H](OC)CN(C)C(=O)c2ccc(NC(=O)NC(C)C)cc2OC[C@H]1C`: the activity (Tm shift, normalised) is -0.086% (inactive).

For `O=[N+]([O-])c1ccc(N2CCN(CC(O)COc3ccccc3)CC2)cc1` (centres undefined), the activity (Tm shift, normalised) was 43.9% (active).

Take `C/C=C/c1ccc2c(c1)O[C@H](CN(C)C(=O)Cc1ccncc1)[C@@H](C)CN([C@@H](C)CO)S2(=O)=O`: the activity (Tm shift, normalised) is -0.034% (inactive). With `Cc1cc(C)cc(NC(=O)CCN2C(=O)c3ccccc3C2=O)c1`, the activity (Tm shift, normalised) is 0.073% (inactive). For `C[C@H]1CN([C@@H](C)CO)C(=O)c2cc(-c3cccnc3)cnc2O[C@@H]1CN(C)C(=O)C1CC1`, the activity (Tm shift, normalised) was 0.138% (inactive). Regarding `CCCCN(C(=O)c1nn(C)c(=O)c2ccccc12)c1c(N)n(CCC)c(=O)[nH]c1=O`, the activity (Tm shift, normalised) was 0.011% (inactive). Consider `CCN(CC)C(=O)N(CC)Cc1ccccc1`, for which the activity (Tm shift, normalised) is 43.4% (active). Regarding `O=C(CCl)N(Cc1cccc([N+](=O)[O-])c1)c1cccc(Cl)c1`, the activity (Tm shift, normalised) was 43.2% (active). The result for `Cc1ccc(NC(=O)Cn2c(C)csc2=O)cc1` reads -0.213% (inactive). For the compound `COc1ccc(C(=O)COC(=O)COc2ccc(C)c(C)c2)cc1`, the activity (Tm shift, normalised) was 0.002% (inactive). For `Cc1ccc(C(=O)NC(=S)Nc2ccc(N3CCOCC3)cc2)cc1`, the activity (Tm shift, normalised) was -0.25% (inactive). To `O=C(COC(=O)c1ncc(Cl)c(Cl)c1Cl)NC1CCS(=O)(=O)C1` (centres undefined) belongs 0.023% (inactive).

With `CN(C)CC(=O)Nc1ccc2c(c1)[C@H]1C[C@H](CC(=O)NCc3ccccn3)O[C@@H](CO)[C@H]1O2`, the activity (Tm shift, normalised) is -0.026% (inactive). For `CC(C)NC(=O)Nc1ccc2c(c1)C(=O)N([C@H](C)CO)C[C@H](C)[C@@H](CN(C)Cc1ccc3c(c1)OCO3)OCCCC[C@H](C)O2`, the activity (Tm shift, normalised) was -0.249% (inactive).

Regarding `CC=Cc1ccc2n(c1=O)C[C@@H]1[C@@H](CO)[C@H](C(=O)N[C@@H](C)c3ccccc3)[C@H]2N1Cc1ccncc1` (mixture of isomers), the activity (Tm shift, normalised) is -0.334% (inactive). Consider `CO[C@H]1CN(C)C(=O)c2cc(NC(=O)c3nc4ccccc4s3)ccc2OC[C@H](C)N(Cc2cccnc2)C[C@@H]1C`, for which the activity (Tm shift, normalised) is -0.365% (inactive). For `COc1ccc(NC(=O)CCNS(=O)(=O)c2ccc3c(c2)c(=O)n(C)c(=O)n3C)cc1OC`, the activity (Tm shift, normalised) is -0.132% (inactive). The result for `Cc1ccn2c(=O)c(NC(=O)c3cccc4ccccc34)c(C)nc2c1` reads -0.089% (inactive); that for `COC(=O)C1=C(N)Oc2cc(C)[nH]c(=O)c2C1c1ccc(Cl)cc1` (centres undefined), -0.032% (inactive); that for `O=[N+]([O-])c1ccc(F)cc1Oc1nc(-c2cccnc2)nc2ccccc12`, 43.2% (active).

Regarding `Cc1ccc(S(=O)(=O)NCCC(=O)Nc2cccc(S(N)(=O)=O)c2)cc1C`, the activity (Tm shift, normalised) was -0.18% (inactive). To `C[C@@H]1CN([C@H](C)CO)S(=O)(=O)c2ccc(-c3ccncc3)cc2O[C@@H]1CN(C)C(=O)Nc1ccc(C(F)(F)F)cc1` belongs 1.48% (active); to `COc1cccc(CNC(=O)C[C@@H]2CC[C@H]3[C@@H](COc4ccc(NC(=O)c5cccs5)cc4C(=O)N3C)O2)c1`, 0.125% (inactive); to `O=c1ccnc(Nc2ccc(Cl)cc2)[nH]1`, 0.494% (inactive). In the case of `Cc1cc(C(=O)O)ccc1[N+](=O)[O-]`, the activity (Tm shift, normalised) was 0.06% (inactive). To `O=C(C[C@@H]1C[C@@H]2c3cc(NC(=O)c4ccc5c(c4)OCO5)ccc3O[C@@H]2[C@H](CO)O1)NCCc1ccccc1` belongs 0.032% (inactive). For `O=C(C[C@H]1C[C@H]2c3cc(NC(=O)Nc4ccc(C(F)(F)F)cc4)ccc3O[C@H]2[C@@H](CO)O1)NCCc1ccccc1`, the activity (Tm shift, normalised) is 0.15% (inactive).

As to `CC1(C)OC(=O)C(=CNC(CO)C(=O)O)C(=O)O1` (centres undefined), the activity (Tm shift, normalised) was 43.2% (active).

In the case of `Cc1ccc(NC(=O)Cn2cnc3c(OCc4ccccc4)ncnc32)cc1C`, the activity (Tm shift, normalised) is 0.021% (inactive). As for `CC(=O)N1[C@@H](CO)[C@@H](c2ccc(C3=CCCC3)cc2)C12CN(C(=O)C1CC1)C2`, the activity (Tm shift, normalised) was -0.078% (inactive).

As to `COC(=O)Cc1nc2c(N)nc(N)nc2[nH]c1=O`, the activity (Tm shift, normalised) is 44% (active). On to `O=C(NCCc1ccc(F)cc1)c1n[nH]c2ccccc12`, for which the activity (Tm shift, normalised) was 43.3% (active). For the compound `CC(=O)Nc1ccc(-c2csc(NC(=O)Nc3ccccc3)n2)cc1`, the activity (Tm shift, normalised) was 44.8% (active). Turning to `COCCn1cnc2c1c(=O)n(Cc1ccc(Br)cc1)c(=O)n2Cc1ccccc1`, the activity (Tm shift, normalised) is 0.138% (inactive). For `O=C(NCCO)c1cccc(-c2cccc3nccn23)c1`, the activity (Tm shift, normalised) is -0.228% (inactive). On to `Cc1cc(Cl)ccc1OCCCC(=O)NCc1ccccn1`, for which the activity (Tm shift, normalised) is 43.6% (active). Regarding `Cc1cc(OCCCCOc2ccc(C#N)cc2)ccc1[N+](=O)[O-]`, the activity (Tm shift, normalised) is 0.385% (inactive). Take `O=C(Nc1ccccc1F)N1C[C@H]2[C@@H](c3ccccc31)[C@H](CO)N2C(=O)c1ccccn1`: the activity (Tm shift, normalised) is -1.13% (inactive). Consider `C[C@H](CO)N1C[C@H](C)[C@@H](CN(C)Cc2cccnc2)Oc2cc(C#CC3CC3)ccc2S1(=O)=O`, for which the activity (Tm shift, normalised) is -0.495% (inactive). For `COc1ccc2c3c(n(C)c2c1)[C@H](CO)N(C)CC31CCN(C(=O)Nc2cccc(F)c2)CC1`, the activity (Tm shift, normalised) was 0.13% (inactive).

For `Cn1cncc1COC(=O)c1ccc(Cl)cc1`, the activity (Tm shift, normalised) is 0.094% (inactive). With `CO[C@H]1CC[C@H]2CCN(C)C(=O)C[C@@H](c3ccccc3)CN(C)C(=O)c3cccc(C#N)c3OC[C@@H]1O2`, the activity (Tm shift, normalised) is 0.156% (inactive). `O=C1c2ccccc2C(=O)N1CCCCCCN1C(=O)c2ccccc2C1=O`: the activity (Tm shift, normalised) was -0.045% (inactive). `O=C(NCC1CC1)[C@H]1[C@H](CO)[C@H]2Cn3c(ccc(/C=C/c4ccccc4)c3=O)[C@@H]1N2C(=O)C1CCC1`: the activity (Tm shift, normalised) was 0.006% (inactive). As to `COc1ccc(C(=O)COC(=O)CNC(=O)c2cccs2)cc1Br`, the activity (Tm shift, normalised) is -0.191% (inactive). As for `O=C(NC1CCCCC1)N1CC2(C1)[C@H](c1ccccc1)[C@@H](CO)N2S(=O)(=O)Cc1ccccc1`, the activity (Tm shift, normalised) was -0.24% (inactive). For `O=C(c1ccc(F)cc1)n1cc(C(=S)N2CCOCC2)c2ccccc21`, the activity (Tm shift, normalised) was 43.1% (active). To `C[C@@H]1CN([C@@H](C)CO)C(=O)c2cc(NC(=O)Nc3ccc4c(c3)OCO4)ccc2O[C@@H](C)CCCCO[C@@H]1CN(C)S(=O)(=O)c1cccs1` belongs 0.586% (inactive); to `O=C(c1cccnc1)N1C[C@H]2[C@@H](c3ccccc31)[C@@H](CO)N2C(=O)Nc1ccccc1F`, -0.686% (inactive).
